# Values joined by “and” are separate entries in the source; they are usually repeats but may differ in a detail not shown here. Equal entries are not always repeated. The whole screen tested about 220,000 compounds, of which about 16,000 (7.3%) were called active. Where a call stands in place of a potency, no number is given. Inconclusive results (about 25%) are left out. Calls follow the shape of the dose curve; as a rule, active = well fitted inhibition curve with a large enough effect (not every such curve was filed as active); inconclusive = small, poorly fitted or top-dose-only effect, or another doubt; inactive = no such curve, though single readings can be large or run the other way. This excerpt belongs to a sample that is enriched for actives. The source holds several records for some structures; these can differ, active in one and inactive in another.
# Target: Aldehyde dehydrogenase 1A1 (Homo sapiens) (UniProt P00352)
# Sequence (P00352 whole entry, looked up): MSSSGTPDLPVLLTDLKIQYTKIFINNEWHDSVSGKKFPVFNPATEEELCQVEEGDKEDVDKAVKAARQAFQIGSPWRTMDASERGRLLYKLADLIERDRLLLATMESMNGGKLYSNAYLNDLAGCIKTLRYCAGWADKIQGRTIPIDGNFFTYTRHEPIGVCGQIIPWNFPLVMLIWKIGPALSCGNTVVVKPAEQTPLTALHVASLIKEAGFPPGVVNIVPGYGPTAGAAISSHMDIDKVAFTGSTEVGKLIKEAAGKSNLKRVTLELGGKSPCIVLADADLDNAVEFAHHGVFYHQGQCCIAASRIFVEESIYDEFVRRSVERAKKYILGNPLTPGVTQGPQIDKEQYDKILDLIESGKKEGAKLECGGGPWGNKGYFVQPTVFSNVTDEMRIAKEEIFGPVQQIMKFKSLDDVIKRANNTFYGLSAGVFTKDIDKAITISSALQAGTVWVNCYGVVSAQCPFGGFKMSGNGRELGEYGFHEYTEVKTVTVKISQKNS
# Test: qHTS Assay for Inhibitors of Aldehyde Dehydrogenase 1 (ALDH1A1)
# Conditions: Purified ALDH1A1, NADH fluorescence, propionaldehyde substrate; series mostly up to 75.3 µM
# Potency is read from the fitted curve at half-maximal effect.
row,Compound,Potency
1,COc1cc(C2/C(=C(\O)c3ccc4c(c3)CC(C)O4)C(=O)C(=O)N2Cc2ccco2)ccc1O (centres undefined),inactive
2,Fc1cc(Br)ccc1NC(=S)Nc1cccnc1,inactive
3,Cc1ccc(Cl)cc1NC(=S)N(CCN(C)C)Cc1cccs1,inactive
4,CCC(C)NC(=O)CCCc1ccccc1 (centres undefined),inactive
5,CCOc1ccc(N(CC(=O)NCc2ccc(OC)cc2)S(=O)(=O)c2c(C)noc2C)cc1,inactive
6,O=C1c2ccccc2S(=O)(=O)N1CC(O)Cn1c2ccccc2c2ccccc21 (centres undefined),14.1 µM (active)
7,O=[N+]([O-])c1cccc(/C([O-])=C(/C(=S)Nc2ccccc2F)[n+]2ccccc2)c1,22.4 µM (active)
8,CC(C)CC(=O)NC(=S)Nc1cc(C(=O)O)ccc1Cl,inactive
9,O=C(O)CS/C(=C\c1ccc(F)cc1)c1nc2ccccc2s1,inactive
10,S=C(Nc1cccc(Br)c1)N1CCn2cccc2C1c1cccnc1 (centres undefined),inactive
11,C=CCn1c(COc2ccc(F)cc2)nnc1SCC(=O)Nc1cccc(S(N)(=O)=O)c1,inactive
12,COC(=O)c1ccc(CN2CCC(CO)(Cc3ccc(OC)cc3)CC2)cc1,inactive
13,O=C(NNC(=S)NCCCN1CCOCC1)c1ccncc1,inactive
14,Cc1ccc(C(=O)N2CCN(C(=O)N3CCOCC3)CC2)cc1,inactive
15,O=C(NCCc1ccccn1)c1cc(-c2ccc(Cl)cc2)nc2ccccc12,inactive
16,c1cncc(-c2nc(N3CCNCC3)c3ccccc3n2)c1,inactive
17,CCCCCCC(=O)N(O)C1CC(=O)N(c2ccccc2)C1=O (centres undefined),0.316 µM (active)
18,CCC(C)NCC(=O)Nc1ccc([N+](=O)[O-])cc1C(=O)Nc1ccccc1F (centres undefined),inactive
19,Cc1ccc(NC(=S)N2CCCC(c3ccccc3)=N2)cc1,inactive
20,CCNC(=O)N1c2ccccc2Sc2ccccc21,inactive
21,O=C(Cc1ccc(-c2ccccc2)cc1)NC(c1ccccc1)c1ccccc1,10 µM (active)
22,CC1CCCCC1NC(=O)CCS(=O)(=O)c1cccc2nonc12 (centres undefined),10 µM (active)

row,Compound,Potency
1,O=C(O)C[C@@H]1NC(=O)[C@H](Cc2ccccc2)NC1=O,inactive
2,CC(=O)C1C(c2ccc(Cl)cc2)NC(=O)NC1(O)C(F)(F)F (centres undefined),inactive
3,Cc1ccccc1NS(=O)(=O)CCCCC(Cl)(Cl)Cl,inactive
4,COc1ccc(C(=O)NNC(=S)NC(=O)c2ccccc2[N+](=O)[O-])cc1,inactive
5,COC(=O)c1c(C)[nH]c(C)c1-c1ccc([N+](=O)[O-])cc1,inactive
6,CN(CCc1cn[nH]c1)C(=O)CC1C(=O)NCCN1Cc1cccc(Oc2ccccc2)c1 (centres undefined),inactive
7,Cc1cc(C(=O)CCl)c(C)n1CC1COc2ccccc2O1 (centres undefined),0.251 µM (active)
8,CC(C)Oc1ccc(CCc2nnc(SCC(=O)O)n2-c2ccccc2)cc1,inactive
9,Cc1cnc(C(=O)OCC(=O)NCCCc2ccccc2)cn1,inactive
10,COc1ccc(/C=N/n2c(C)cc(C)cc2=O)cc1,inactive
11,CCOc1ccc(C2c3[nH]c4ccccc4c3CCN2Cc2cn(CC)nc2C)cc1 (centres undefined),inactive
12,O=c1cnnc(Nc2ccccc2)[nH]1,inactive
13,COc1cccc(NC(=O)C(C)Oc2ccccc2)c1 (centres undefined),inactive
14,C=C(C)c1cccc(C(C)(C)NC(=O)NCCN(CC)CC)c1,inactive
15,CCN1CCN(CC(=O)Nc2sc3c(c2C#N)CCC3)CC1,inactive
16,Cc1onc(C(=O)NN)c1-c1csc(COc2ccccc2)n1,inactive
17,O=C(CCc1ccccc1)NNc1ccc(F)cc1,inactive
18,CSc1nc2ccccc2c(=O)n1Cc1ccc(F)cc1,inactive
19,CCOc1ccc(NC(=O)CC2NCCNC2=O)cc1 (centres undefined),inactive
20,Cc1cccc(NC(=O)Nc2nnc(-c3ccccc3)o2)c1,inactive
21,CC(C)(C)c1ccc(/C=C2\SC(=O)N=C2N)cc1,inactive
22,COC(=O)c1sc(SC)c(S(=O)(=O)C(C)C)c1N/N=C(\C#N)S(=O)(=O)c1ccccn1,inactive

row,Compound,Potency
1,COc1ccccc1NC(=O)c1ccc(C)s1,inactive
2,COC(=O)c1ccc(/C=N/OCC(=O)Nc2cc(F)ccc2F)cc1,inactive
3,S=C(NCCc1ccccc1)NCC1CCCO1 (centres undefined),inactive
4,CCn1c(Cc2ccccc2)nnc1SCC(=O)Nc1ccccc1,inactive
5,C[C@@H](C(=O)Nc1ccc2ccccc2c1)[C@@H]1C[C@@]1(C)[C@@H](NC(=O)c1cccnc1)c1ccccc1,inactive and 22.4 µM (active)
6,COCc1c(N)c(C)nc(Cl)c1C#N,inactive
7,CCCCNCc1ccc(SC)cc1,inactive
8,Cc1cc([N+](=O)[O-])nn1CCCC(=O)Nc1cccnc1Cl,inactive
9,CCC(C)(C)n1nnnc1C(c1cccs1)N1CCN(Cc2ccccc2)CC1 (centres undefined),inactive
10,Cc1ccnc2nc(C(=O)Nc3nnc(-c4ccccc4)o3)nn12,inactive
11,Cc1cccc(C)c1OCC(=O)NC(Cc1c[nH]c2ccccc12)C(=O)O (centres undefined),inactive
12,CCn1c(SCC(=O)c2ccc3ccccc3c2)nnc1-c1cccs1,inactive
13,CCn1c(=S)[nH]c2sc3c(c2c1=O)CCCCC3,22.4 µM (active)
14,O=C(CN1CCOCC1)Nc1ccccc1,inactive
15,O=C(Nc1ccc(Br)c2cccnc12)c1ccc(Cn2cc([N+](=O)[O-])cn2)o1,inactive
16,CN(C)c1ccc(C=C2C(=O)OC3(CCCC3)OC2=O)cc1,0.251 µM (active)
17,CCC1(CC)NC(=O)N(Cc2nc3ccccc3s2)C1=O,inactive
18,CC(=O)C1=C(O)C(=O)N(c2cccnc2)C1c1ccc([N+](=O)[O-])cc1 (centres undefined),20 µM (active)
19,OC(CNCc1ccc(Cl)c(Cl)c1)c1ccccc1 (centres undefined),inactive
20,O=C(CCC(=O)N1CCN(S(=O)(=O)c2ccccc2)CC1)NC1CCCc2ccccc21 (centres undefined),inactive
21,O=C(CSc1nnc(-c2cccnc2)n1Cc1ccco1)c1ccc(Cl)cc1,inactive
22,CCCCOc1ccc(C(=O)NN2CCN(C)CC2)cc1,inactive

row,Compound,Potency
1,O=C(COc1ccc(S(=O)(=O)N2CCCCC2)cc1)NCc1ccccn1,inactive
2,COc1ccc(C(=O)NNC(=O)c2cc(C)[nH]n2)cc1,inactive
3,CC1Cc2ccccc2N1C1=CC(=O)CC(C)(C)C1 (centres undefined),inactive
4,Cc1ccc(C(=O)Cn2cc([N+](=O)[O-])nc2C)cc1,inactive
5,CC(=O)Nc1nc(N(C)C)nc(N(C)C)n1,inactive
6,CCN(CC)S(=O)(=O)c1cccc(-c2n[nH]c(=S)n2/N=C/c2ccc(C(=O)OC)cc2)c1,22.4 µM (active)
7,O=C(CSc1nnc(-c2ccncc2)n1-c1ccc(Cl)cc1)Nc1ccc(C(=O)O)cc1,inactive
8,Cc1cc(C)n(-c2ccc3nncn3n2)n1,inactive
9,CC(C)CCC(C)NC(=O)c1ccc2nccnc2c1 (centres undefined),20 µM (active)
10,CCCCC[C@H](O)/C=C/[C@@H]1[C@@H](CC(=O)CCC(=O)O)[C@@H](O)C[C@H]1O,inactive
11,COc1ccc(CCn2c(NCCCN3CCOCC3)nc3c2c(=O)[nH]c(=O)n3C)cc1,inactive
12,Cc1cccc(-n2c(=O)c3c(C)c(C)sc3n(CC(N)=O)c2=O)c1,inactive
13,COC(=O)c1ccc(CN2CCN(CCCc3ccccc3)C(CCO)C2)cc1 (centres undefined),inactive
14,Cc1ccc(C(=O)C(=S)N2CCOCC2)cc1,inactive
15,COc1cccc(C(=O)Nc2nc3ccc(S(C)(=O)=O)cc3s2)c1,inactive
16,CCN(CC)CCN(C(=O)c1ccc(N2C(=O)CCC2=O)cc1)c1nc2cc3c(cc2s1)OCO3,20 µM (active)
17,COc1ccc(N2CCN(C(=O)CCSCc3ccccc3F)CC2)cc1,inactive
18,CCOC(=O)c1sc(=S)n(-c2cccc(OC)c2)c1N,22.4 µM (active)
19,Cc1ccccc1-c1nnc(SCC(=O)NCc2ccc3c(c2)OCO3)n1C,inactive
20,Cc1ccc(OC(=O)CCC(=O)Nc2ccc(Br)cc2)cc1,inactive
21,C/C(=N\NC(=O)c1ccc(CSc2nc(C)cc(C)n2)cc1)C1CCCCC1,3.55 µM (active)
22,CCC(=O)Nc1cccc(NC(=O)CSc2nnc(-c3ccc(NS(C)(=O)=O)cc3)n2C)c1,inactive

row,Compound,Potency
1,Cc1cccc(N2CCC(NCc3c(C(=O)N4CCCCC4)nc4c(C)cccn34)CC2)c1,inactive
2,O=C(CNC(=O)C(c1ccccc1)c1ccccc1)N/N=C\c1ccc2c(c1)OCO2,inactive
3,COc1ccc(-n2nnnc2SCC(=O)NCc2cccs2)cc1,inactive
4,COCCOC(=O)c1sc(=S)n(CCOC)c1N,10 µM (active)
5,Cc1cc(NC(=O)c2cccc(N3C(=O)CCC3=O)c2)no1,28.2 µM (active)
6,CCOC(=O)CNc1nc(Cl)nc(Nc2ccccc2)n1,inactive
7,COc1ccc(NC2=CC(=S)NC(C)(C)C2)cc1,inactive
8,CCOC(=O)c1cnc2c(c(C)nn2CC)c1Cl,inactive
9,CCCN(CCC)c1ccc(C(O)c2nnc(-c3ccccc3)o2)cc1 (centres undefined),inactive
10,CCc1ccccc1NC(=O)Cc1cn(C)c2ccccc12,inactive
11,CSc1nnc(SCc2nc3sc(C(=O)O)c(C)c3c(=O)[nH]2)s1,7.08 µM (active)
12,CSc1nc(C)nc(C2CC2)c1C#N,inactive
13,CC(=O)Nc1ccc(OCC(=O)NCc2ccc(C)cc2)cc1,inactive
14,CCOC(=O)Cc1cc(=O)[nH]c(=O)[nH]1,inactive
15,O=c1c(O)c(Br)ccc2c(Br)c(O)c(O)c(O)c12,8.91 µM (active)
16,COc1cccc(-n2c(SCC(=O)NC3CCCCC3)nc3n[nH]c(C)c3c2=N)c1,20 µM (active)
17,Clc1ccc2nc(CSc3ccccc3)cn2c1,inactive
18,CCCCCCCCCCOC(=O)C[N+](C)(C)CC1CCCCC1O (centres undefined),inactive
19,CC(N)(C(=O)O)c1ccc(-c2nn[nH]n2)cc1 (centres undefined),inactive
20,COc1cc(NC(=O)c2cc([N+](=O)[O-])ccc2Br)ccc1NC(=O)c1ccco1,inactive
21,Cc1ccc(C2=N/C(=C\c3ccc(OS(=O)(=O)c4ccc(C)cc4)cc3)C(=O)O2)cc1,25.1 µM (active)

# Source: PubChem BioAssay AID1030 (National Center for Advancing Translational Sciences (NCATS), 2008)
